From PubChem BioAssay
Most compounds without a hit are left out; they make up all but 21% or so of the library.
Pf growth 48h – P. falciparum growth inhibition at 48 hours (one generation); P. falciparum luciferase growth in erythrocytes, 48 h; Potency, µM (series often up to 28.7 µM), usual class: inhibitors; hit rate 5.9% among 310,000
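Compounds are pin-transferred into medium, infected erythrocytes (2% hematocrit, 0.1% parasitemia final) are added, and plates sit one parasite generation at 37 C in 5% CO2. Detection reagent is then added and luminescence measured.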
Pf growth 96h – P. falciparum growth inhibition at 96 hours; P. falciparum luciferase reporter growth, 96 h; Potency, µM (highest dose often 28.7 µM), most hits filed as inhibitors; hit rate 6.9% among 320,000
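Infected RBCs, 2% Hct / 0.05% parasitemia final; luciferase-reporter P. falciparum; cpd 96 h, 37 C, 5% CO2; luciferase detection reagent; luminescence.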
Shiga toxin inh – Shiga toxin inhibition | Vero cells, Shiga toxin protein synthesis inhibition reporter | inhibition, % at 38.7 µM | hit rate 9.2% among 290,000 | AID 2315; in the data active = inhibition mostly above about 28%, no sharp cut-off; inactive = mostly below about 43%
SARS PLpro yeast – inhibitors of SARS-CoV papain-like protease in yeast. S. cerevisiae expressing SARS-CoV PLpro, growth rescue. Potency, µM (titrated, usually from 32.9 µM), usual class: activators. hit rate 0.19% among 330,000. AID 485353; calls by dose curve; note: nearly all actives have a fitted effect of over 55% in size
CHX counter – counter-screen for Shiga toxin inhibitors: cycloheximide protein synthesis inhibition; cell reporter, cycloheximide protein synthesis inhibition counterscreen; max response, %; hit rate 12% among 300,000; AID 2314; in the data active = max response mostly above about 13%, no sharp cut-off; inactive = mostly below about 14%; note: read at 38.3 µM for the half of the compounds with a filed dose
NS1 function inh – blocks influenza NS1 protein function; Potency, µM (titrated, usually from 46.1 µM); hit rate 0.4% among 270,000; calls by dose curve; note: actives are rising curves; nearly all actives have a fitted effect of over 50% in size
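Recovery from NS1-induced slow growth read by OD600 in budding yeast switched to galactose assay medium (pH 6.0, -URA) at 1:100 dilution. Compound 23 nl per well; the matching strain lacking NS1 serves as control.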
A number is an active result; – = inactive; ? = inconclusive; · = no result given; [ ] = another dose, or the depositor's remark. Unless noted, calls come from the whole dose curve; as a rule, active = well fitted inhibition curve with a large enough effect; inconclusive = small, poorly fitted or top-dose-only effect, or another doubt; inactive = no such curve, though single readings can be large or run the other way.

SMILES	Pf growth 48h	Pf growth 96h	Shiga toxin inh	SARS PLpro yeast	CHX counter	NS1 function inh
CN(C)CCn1nnnc1SCC1=C(C(=O)O)N2C(=O)[C@@H](NC(=O)Cc3csc(N)n3)[C@H]2SC1	–	–	·	·	·	·
Cc1nnc(SCCn2c(N3CCCCCC3)nc3c2c(=O)[nH]c(=O)n3C)s1	–	–	–	–	–	–
COc1cc(OC)c(S(=O)(=O)Nc2ccc(C)cn2)cc1NC(C)=O	–	–	–	–	–	–
CN(C(=O)COc1nc2ccccc2s1)c1ccccc1	·	·	23	·	–	·
O=C(/C=C/c1ccccc1)N1CCN(CCN2C(=O)c3cccc4cccc(c34)C2=O)CC1	–	–	–	–	–	–
CCC(C(=O)NC1CCCC1)N(C(=O)Cn1nnc(-c2cccs2)n1)c1cnc2ccccc2c1 (configuration not stated)	11.7µM	–	–	–	–	–
COC(=O)c1cc2c(=O)c3ccccc3oc2nc1C	–	–	49	–	24	–
CN(CC(=O)Nc1ccccc1Cl)CC(=O)Nc1cccc2ccccc12	·	·	·	–	·	·
O=c1[nH]nc(SCc2nnc(-c3cccc(Cl)c3)o2)n1C1CCCCC1	–	–	–	–	–	–
CCOC(=O)c1ccc(N2C(=O)C=CC2=O)cc1	–	·	–	–	–	–
COc1cc(C)ccc1OCc1cc(C(=O)N(Cc2c(C)nn(C)c2C)C2CC2)no1	–	–	76	–	52	–
NNC(=O)CCn1nnc2ccccc21	–	–	–	–	–	–
O=C(CSc1ccc(-c2ccccn2)nn1)N1CCc2ccccc21	–	–	42	–	–	·
CCOC(=O)N1CCN(S(=O)(=O)c2cc(OCC(=O)NC3CCCCC3)c(C)cc2Cl)CC1	·	0.66µM	–	–	–	–
COc1ccc(CNC(=O)COC(=O)c2nc3nc(C)cc(C)n3n2)cc1	?	?	·	–	·	·
CCC(C)C(=O)Nc1nc(C)c(-c2csc(Nc3cc(Cl)ccc3OC)n2)s1 (configuration not stated)	10µM	15µM	–	–	–	?
O=C(CSc1nc(=O)n2ccccc2n1)N1CCCc2ccccc21	–	?	·	–	·	·
O=C(O)c1c(-c2nccc3ccccc23)[nH]c(-c2ccccc2)c1S(=O)(=O)O	·	·	·	·	·	–
CCCCCc1ccc(-c2ccc(/C=C/C(N)=O)cc2)nc1	–	–	67	–	56	–
CCC1CCCCN1Cc1nc(Cc2ccccc2Cl)no1 (configuration not stated)	?	?	–	–	–	–
NC(Cn1ccc(=O)[nH]c1=O)C(=O)O (configuration not stated)	·	·	·	·	·	–
CCS(=O)(=O)Nc1cccc(C2=NN(C(C)=O)C(c3cccs3)C2)c1 (configuration not stated)	–	–	–	–	–	–
C=CCNC(=O)c1cc(-c2ccc3c(c2)OCO3)on1	–	–	–	–	34.7	–
COc1ccc(S(=O)(=O)Nc2nc3ccccc3nc2NCC2CCCO2)cc1 (configuration not stated)	–	–	–	–	–	–
O=C(Nc1ccccc1N1CCN(C(=O)c2ccccc2)CC1)c1ccccc1Cl	–	?	–	–	–	–
SMILES	Pf growth 48h	Pf growth 96h	Shiga toxin inh	SARS PLpro yeast	CHX counter	NS1 function inh
Cc1cccc(C(=O)NNC(=O)C(=O)NC(C)(C)C)c1	–	?	–	–	–	–
CC1CCCC(NC(=O)COC(=O)c2ccccc2[N+](=O)[O-])C1C (configuration not stated)	–	–	83	–	30	·
O=C(N/N=C/c1ccc2ncccc2c1)c1ccco1	–	–	–	–	–	·
Cc1ccc(C(=O)Nc2ccon2)cc1S(=O)(=O)N1CCCCCC1	·	?	–	–	–	–
O=C(CSc1nnc(-c2ccc(O)cc2)n1Cc1ccco1)c1ccccc1	·	–	–	–	–	–
COc1ccc(-c2nn(-c3ccccc3)cc2/C=C2/SC(=S)N(CCC(=O)O)C2=O)cc1	?	?	–	–	–	–
COc1ccc(N(CC(=O)N2CCC(Cc3ccccc3)CC2)S(C)(=O)=O)cc1	–	–	–	–	–	–
CC1C(=O)N(C)C(=O)c2nc[nH]c21 (configuration not stated)	·	·	·	·	·	–
COc1ccccc1/C=C/C(=O)NCCC1=CCCCC1	?	?	117.7	–	29.1	–
CCc1ccc(C(=O)Nc2cc(C)on2)o1	–	–	88.6	–	–	–
CCCC(=O)Nc1ccc(C2C(=O)c3ccccc3C2=O)cc1	–	–	–	–	12.1	?
Cc1cccc2cc(-c3ccccc3)c(-c3ccccc3)c[n+]12	1.9µM	1.3µM	–	–	–	–
CN(C)S(=O)(=O)c1ccc(C(=O)NCCSc2ccccc2)cc1	–	·	151.0	–	48.1	–
c1cncc(-c2nc3cc4ccccc4cc3[nH]2)c1	–	–	62	–	45	–
CCN(CC)Cc1c(C(=O)N/N=C/c2ccc(C)o2)nnn1-c1nonc1N	–	–	–	–	–	–
CCc1c(C(=O)NNC(=S)NCCc2ccccc2)csc1C	–	–	–	–	11.8	–
O=C(NNC1=C(C(=O)C(F)(F)F)CCC1)c1ccccc1Cl	·	–	–	–	–	–
COc1ccc(OCc2cc(C(=O)NCCCc3ccccc3)no2)c(Cl)c1	?	9.3µM	–	–	–	–
COc1ccc(-c2cc(C)no2)cc1S(=O)(=O)N(C)c1ccc(C)cc1	?	?	–	–	–	–
O=C(CSCc1cc(=O)n2nc(C3CC3)sc2n1)Nc1ccccc1Cl	?	3.29µM	–	–	–	–
CCOc1cc(N2CCOCC2)c(OCC)cc1NC(=O)c1cc(C)cc(C)c1	13µM	?	–	–	–	·
Cc1cccc(C)c1NC(=O)CCCSc1nnc(-c2ccc(F)cc2)n1-c1ccccc1	–	12µM	–	–	–	–
O=C(Nc1ccc(F)cc1)Nc1ccc(NC(=O)c2ccccc2O)cc1	12µM	–	–	–	–	–
O=C(c1cccs1)N(CCN1CCCCC1)CC1CCCN(C2CCCC2)C1 (configuration not stated)	–	?	52.6	–	35.9	?
